Source: PubChem BioAssay (NCATS)
Inconclusive results are not listed. Active and inactive are the calls of the source. Calls come from the whole dose curve; as a rule, active = well fitted cell-killing curve with a large enough effect; inconclusive = small, poorly fitted or top-dose-only effect; inactive = no such curve, though single readings can be large or run the other way.

Assay: qHTS of pediatric cancer cell lines to identify multiple opportunities for drug repurposing: Primary screen for SJ-GBM2 cells (AID 1347091);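 for activity change, negative = cytotoxic: plate controls were DMSO neutral control for no effect and bortezomib for full effect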
Settings: SJ-GBM2 viability, CellTiter-Glo luminescence, 48 h; series mostly up to 46 µM; activity change, negative = cytotoxic: at the top concentration
How it was run: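 Viability measured as metabolically active cells via CellTiter-Glo luminescence following 48 hours of compound exposure, 11-point dilutions in confirmatory testing. 500-1,000 cells/well plated 5 hours before dosing; controls were DMSO and 2.3 µM bortezomib.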
Potency is the fitted concentration of half-maximal effect.

SMILES	activity change, negative = cytotoxic	Potency
c1cc2c(cc1[C@H]1OC[C@H]3[C@H]1CO[C@H]3c1ccc3c(c1)OCO3)OCO2	8.13% (inactive)	–
CC(=O)O[C@@]12CO[C@H]1C[C@H](O)[C@@]1(C)C(=O)[C@H](O)C3=C(C)[C@@H](O)C[C@@](O)([C@@H](OC(=O)c4ccccc4)[C@@H]21)C3(C)C	–	1.48 µM (active)
C[C@@H]1CC[C@@]2(OC1)O[C@H]1C[C@H]3[C@@H]4CC=C5C[C@@H](O[C@@H]6O[C@H](CO)[C@@H](O[C@@H]7O[C@@H](C)[C@H](O)[C@@H](O)[C@@H]7O)[C@H](O)[C@@H]6O[C@@H]6O[C@@H](C)[C@H](O)[C@@H](O)[C@@H]6O)CC[C@]5(C)[C@@H]4CC[C@]3(C)[C@@H]1[C@H]2C	–	5.26 µM (active)
N#C[C@H](O[C@@H]1O[C@H](CO[C@@H]2O[C@H](CO)[C@H](O)[C@H](O)[C@H]2O)[C@H](O)[C@H](O)[C@H]1O)c1ccccc1	–	26.4 µM (active)
COc1ccc(N(C(=O)Oc2c(C)cccc2C)c2ccnc(Nc3ccc(N4CCN(C)CC4)cc3)n2)c(OC)c1	–	8.33 µM (active)
O=C(N[C@@H](COc1ccc2[nH]c(=O)[nH]c2c1)c1ccccc1)c1cccn(Cc2ccc(F)c(F)c2)c1=O	–	20.9 µM (active)
CC(=O)Nc1ccc(OC[C@](C)(O)C(=O)Nc2ccc([N+](=O)[O-])c(C(F)(F)F)c2)cc1	8.89% (inactive)	–
CC(C)[C@H]1C(=O)N[C@H](CO)Cc2c[nH]c3cccc(c23)N1C	-16.6% (inactive)	–
C[C@@]12OC(=O)[C@]1([C@@H](O)[C@@H]1C=CCCC1)NC(=O)[C@H]2CCCl	–	0.0105 µM (active)
O=C(Nc1ccncc1)C(=O)c1cn(Cc2ccc(Cl)cc2)c2ccccc12	–	0.0418 µM (active)
N=c1c2c(-c3ccccc3)c(-c3ccccc3)n(Cc3ccccc3)c2ncn1C1CCC(O)CC1 (configuration not stated)	–	18.7 µM (active)
CCOC(=O)Nc1ccc(NCc2ccc(F)cc2)cc1N	30.3% (inactive)	–
CC(C)[C@]12O[C@@H]1[C@@H]1O[C@]13[C@]1(O[C@H]1C[C@@H]1C4=C(CC[C@@]13C)C(=O)OC4)[C@H]2O	–	0.001 µM (active)
CC1=C(O)C(=O)C=C2C1=CC=C1[C@@]2(C)CC[C@@]2(C)[C@@H]3C[C@](C)(C(=O)O)CC[C@]3(C)CC[C@]12C	–	0.935 µM (active)
COc1cc([C@@H]2c3cc4c(cc3[C@@H](O)C3COC(=O)C32)OCO4)cc(OC)c1O (some centres not stated)	–	0.0148 µM (active)
C=CCON=C(C[C@H]1O[C@@H]2O[C@]3(C)CC[C@@H]4[C@H](C)CC[C@@H]([C@H]1C)[C@@]24OO3)[C@H]1O[C@@H]2O[C@]3(C)CC[C@H]4[C@H](C)CC[C@@H]([C@@H]1C)[C@@]24OO3	–	0.372 µM (active)

Assay: qHTS of pediatric cancer cell lines to identify multiple opportunities for drug repurposing: Primary screen for A673 cells (AID 1347092); note: nearly all actives have a fitted effect of over 45% in size; for activity change, negative = cytotoxic: % is set by controls: 0 for no effect and ±100 for the full control effect
Settings: A673 Ewing sarcoma viability, CellTiter-Glo ATP luminescence, 48 h; series mostly up to 46 µM; activity change, negative = cytotoxic: at the top concentration
How it was run: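 A673 cells (500-1,000 cells/well in growth media) were pre-incubated 5 h at 37 degrees C, then exposed to compounds for 48 h. Viability was read as CellTiter-Glo luminescence; concentration-response curves came directly from the primary screen.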

SMILES	activity change, negative = cytotoxic	Potency
c1cc2c(cc1[C@H]1OC[C@H]3[C@H]1CO[C@H]3c1ccc3c(c1)OCO3)OCO2	-24.2% (inactive)	–
CC(=O)O[C@@]12CO[C@H]1C[C@H](O)[C@@]1(C)C(=O)[C@H](O)C3=C(C)[C@@H](O)C[C@@](O)([C@@H](OC(=O)c4ccccc4)[C@@H]21)C3(C)C	–	1.48 µM (active)
C[C@@H]1CC[C@@]2(OC1)O[C@H]1C[C@H]3[C@@H]4CC=C5C[C@@H](O[C@@H]6O[C@H](CO)[C@@H](O[C@@H]7O[C@@H](C)[C@H](O)[C@@H](O)[C@@H]7O)[C@H](O)[C@@H]6O[C@@H]6O[C@@H](C)[C@H](O)[C@@H](O)[C@@H]6O)CC[C@]5(C)[C@@H]4CC[C@]3(C)[C@@H]1[C@H]2C	–	3.72 µM (active)
Nc1ccc(N=Nc2ccccc2)cc1	–	24.3 µM (active)
N#C[C@H](O[C@@H]1O[C@H](CO[C@@H]2O[C@H](CO)[C@H](O)[C@H](O)[C@H]2O)[C@H](O)[C@H](O)[C@H]1O)c1ccccc1	–	29.6 µM (active)
S=C(SSC(=S)N1CCCCC1)N1CCCCC1	–	0.0266 µM (active)
CC(C)(O)C(=O)Nc1ccc([N+](=O)[O-])c(C(F)(F)F)c1	–	11.8 µM (active)
COc1ccc(N(C(=O)Oc2c(C)cccc2C)c2ccnc(Nc3ccc(N4CCN(C)CC4)cc3)n2)c(OC)c1	–	0.935 µM (active)
CC(N[C@H]1C[C@H]1c1ccccc1)c1ccc2c(c1)OCCO2 (some centres not stated)	-2.31% (inactive)	–
CC(=O)Nc1ccc(OC[C@](C)(O)C(=O)Nc2ccc([N+](=O)[O-])c(C(F)(F)F)c2)cc1	-26.7% (inactive)	–
C[C@@]12OC(=O)[C@]1([C@@H](O)[C@@H]1C=CCCC1)NC(=O)[C@H]2CCCl	–	0.0469 µM (active)
O=C(Nc1ccncc1)C(=O)c1cn(Cc2ccc(Cl)cc2)c2ccccc12	–	0.0743 µM (active)
N=c1c2c(-c3ccccc3)c(-c3ccccc3)n(Cc3ccccc3)c2ncn1C1CCC(O)CC1 (configuration not stated)	–	18.7 µM (active)
CC[C@@H]1[C@@H](C)O[C@@](O)([C@@H](C)[C@H](O)[C@H](C)[C@H]2OC(=O)C=CC=C[C@@H](C)[C@@H]([C@@H](C)[C@@H](O)[C@H](C)[C@@]3(O)C[C@H](O[C@H]4C[C@H](O)[C@H](O)[C@H](C)O4)[C@H](CC)[C@@H](C)O3)OC(=O)C=CC=C[C@@H]2C)C[C@H]1O[C@H]1C[C@H](O)[C@H](O)[C@H](C)O1	–	0.743 µM (active)
CC(=O)[O][Hg][c]1ccccc1	–	0.106 µM (active)
Cc1ccccc1-n1c(Cn2cnc3c(N)ncnc32)nc2cccc(C)c2c1=O	–	0.59 µM (active)
CCOC(=O)Nc1ccc(NCc2ccc(F)cc2)cc1N	–	18.7 µM (active)
COc1ccc2c(c1)[C@]13CCCCC1C(C2)N(C)CC3 (some centres not stated)	-10.3% (inactive)	–
CC(C)[C@]12O[C@@H]1[C@@H]1O[C@]13[C@]1(O[C@H]1C[C@@H]1C4=C(CC[C@@]13C)C(=O)OC4)[C@H]2O	–	0.001 µM (active)
O=C(Oc1ccc([N+](=O)[O-])cc1)N1CCN(Cc2cccc(Oc3ccccc3)c2)CC1	–	18.7 µM (active)
Clc1ccccc1C(c1ccccc1)(c1ccccc1)n1cccn1	1.54% (inactive)	–
CC1=C(O)C(=O)C=C2C1=CC=C1[C@@]2(C)CC[C@@]2(C)[C@@H]3C[C@](C)(C(=O)O)CC[C@]3(C)CC[C@]12C	–	1.18 µM (active)
COc1cc([C@@H]2c3cc4c(cc3[C@@H](O)C3COC(=O)C32)OCO4)cc(OC)c1O (some centres not stated)	–	0.0372 µM (active)
CC=C(C)C(=O)O[C@H]1C(C)=C2[C@@H]3OC(=O)[C@@](C)(O)[C@@]3(O)[C@@H](OC(=O)CCC)C[C@](C)(OC(C)=O)[C@@H]2[C@@H]1OC(=O)CCCCCCC	–	0.0235 µM (active)
CC(C)(O)C=CC(=O)[C@](C)(O)[C@H]1[C@H](O)C[C@]2(C)[C@@H]3CC=C4[C@@H](C=C(O)C(=O)C4(C)C)[C@]3(C)C(=O)C[C@@]12C	–	0.187 µM (active)
CCOC(=O)c1c(C(C#N)=CN)c2ccc(Cl)c(Cl)c2n1C	-20.6% (inactive)	–
